In PubChem BioAssay one finds composite z-score and z-score data, which are given here for 22 molecules.

Assay [1] has as its system XIP peptide (Xip251-270) binding. The assay is described as follows: XIP fragment 251-270 binding compounds – biochemical, small-molecule microarray, fluorescence 635/667 nm, 0.1 µg/mL protein, primary screen (AID 1182). The settings on record: fluorescent protein binding, 635 nm, higher = more signal, called active from +8 up or from −8 down.
A further assay has as its system XIP peptide (Xip251-270). Description: compounds binding XIP fragment 251-270 – biochemical, small-molecule microarray, fluorescence 635/667 nm, 0.5 µg/mL protein, primary screen (AID 1183). Particulars: fluorescence 635 nm, higher = more signal.
Assay [2] is described as follows: blood-stage malaria parasite viability loss – strain 3D7, DAPI fluorescence, 100 nL, primary screen (AID 1184).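 Also: parasites grown inside human red blood cells in medium with human serum.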 Particulars: P. falciparum 3D7 growth, 3 d, higher = more signal.
The target in assay [3] is Homeobox protein Hox-A13 (Mus musculus) (UniProt Q62424). Description: disruptors of Hoxa13 oligonucleotide interaction – biochemical, fluorescence polarization, labeled oligonucleotide, primary screen (AID 1185). Particulars: Hoxa13:DNA binding, 15 min, higher = more signal, called active from +8 up or from −8 down. (In general: Polarisation of emitted light reports the rotation of a fluorescent probe.)
Homeobox protein Hox-A13 (Mus musculus), sequence (Q62424 whole entry, looked up): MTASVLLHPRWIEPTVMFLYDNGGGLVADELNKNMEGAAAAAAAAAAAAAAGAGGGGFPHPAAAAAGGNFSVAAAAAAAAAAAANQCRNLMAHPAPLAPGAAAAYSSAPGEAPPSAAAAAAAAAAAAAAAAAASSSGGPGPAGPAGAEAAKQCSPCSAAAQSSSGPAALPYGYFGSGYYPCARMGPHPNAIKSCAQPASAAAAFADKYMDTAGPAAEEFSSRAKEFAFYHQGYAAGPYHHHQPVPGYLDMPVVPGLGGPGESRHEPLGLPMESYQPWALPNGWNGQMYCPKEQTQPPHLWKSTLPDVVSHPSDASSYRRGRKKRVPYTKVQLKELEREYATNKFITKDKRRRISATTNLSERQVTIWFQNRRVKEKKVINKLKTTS

Active and inactive are the calls of the source.

As to `O=c1n(-c2ccccc2)c(=O)n2n1CC[C@@H]1C(=NOCc3ccccc3)[C@H]3O[C@H]3[C@@H](O)[C@@H]12`, the composite z-score in assay [1] was -0.368 (inactive); in the assay on XIP peptide (Xip251-270), -0.0725. Moreover, the z-score was -0.557 in assay [2] and -4.06 (inactive) in assay [3].
For `CCOC(=O)[C@H](CC(C)C)NC(=O)CCC1CC(OC(=O)NCc2cccc3ccccc23)CC2(CCCC(COC(=O)NCCc3ccc(Cl)cc3)O2)O1` (stereo partly drawn) the same measures were -0.0551 (inactive), 0.111, -1.61 and -4.02 (inactive).
For `CC[C@@H](c1ccccc1)n1c(=O)n2n(c1=O)[C@H]1[C@H](O)[C@@H]3O[C@@H]3C(=NOC[C@@H](O)COCc3ccco3)[C@H]1CC2` the same measures were -0.0593 (inactive), -0.268, -0.949 and -3.57 (inactive).
For `CCO[C@H](c1cc(OC)cc([N+](=O)[O-])c1OC)[C@H](C)C=CCC(=O)OC` the same measures were -0.128 (inactive), 0.325, -0.0866 and -0.64 (inactive).
Consider `Cc1ccc(S(=O)(=O)N[C@H]2COC(=O)CC=C[C@H](C)[C@@H](NS(=O)(=O)c3ccc(C)cc3)COC(=O)CC=C[C@@H]2C)cc1`, for which the values for the composite z-score (in assay [1]; in the assay on XIP peptide (Xip251-270)) were 0.127 (inactive) and -0.019, respectively. In addition, the z-score in assay [2] was -0.304; in assay [3], -0.449 (inactive).
In the same order, the values of `CC(C)=CCCC(C)=CCON=C1C[C@@H](O)[C@@H](O)[C@@H]2[C@@H]3C(=O)N(c4cccc(Oc5ccccc5)c4)C(=O)[C@@H]3CC[C@@H]12` are 0.188 (inactive), 0.352, -1.58 and -3.76 (inactive).
In the same order, the values of `CO[C@H]1COC(=O)CC=C[C@@H](C)[C@H](OC)COC(=O)[C@@H]2CCCN2C(=O)CC=C[C@@H]1C` are 0.832 (inactive), 0.678, 0.095 and -0.438 (inactive).
In the same order, the values of `COC(=O)[C@H](C)NC(=O)CCC1CC(OC(=O)NCc2ccc3c(c2)OCO3)CC2(CCCC(COC(=O)NCc3cccc(C(F)(F)F)c3)O2)O1` (stereo partly drawn) are 0.2 (inactive), 0.717, -2.06 and -5.57 (inactive).
As to `COCOc1ccc(Br)cc1C(=O)[C@@H]1O[C@H]1c1cccc(OC)c1`, the composite z-score in assay [1] was -0.0455 (inactive); with XIP peptide (Xip251-270), 0.106. Moreover, the values for the z-score in assay [2] and in assay [3] were 0.194 and -1.99 (inactive), respectively.
Take `O=C(NN=C1C[C@@H](O)[C@@H](O)[C@@H]2[C@@H]3C(=O)N(Cc4ccccc4)C(=O)[C@@H]3CC[C@@H]12)OCc1ccccc1`: the composite z-score in assay [1] was -0.0255 (inactive); in the assay with XIP peptide (Xip251-270), -0.36. Moreover, the z-score is 0.915 in assay [2] and 0.236 (inactive) in assay [3].
For `COC(=O)[C@H](C)NC(=O)CCC1CC(OC(=O)NCc2cccc3ccccc23)CC2(CCCC(COC(=O)NCC(c3ccccc3)c3ccccc3)O2)O1` (stereo partly drawn) the same measures were 0.519 (inactive), 0.583, -1.87 and -4.01 (inactive).
For `CO[C@H]1COC(=O)CC=C[C@H](C)COC(=O)[C@@H](C)NC(=O)CC=C[C@@H]1C` the same measures were 0.0921 (inactive), 0.424, -1.19 and -1.07 (inactive).
As to `CO[C@H]1COC(=O)[C@@H](C)COC(=O)[C@H](COCc2ccccc2)NC(=O)CC=C[C@H]1C`, the figures for the composite z-score (in assay [1]; in the assay on XIP peptide (Xip251-270)) were -0.0299 (inactive) and -0.474, respectively. Besides, the z-score in assay [2] is -0.386; in assay [3] it was -1.96 (inactive).
With `CCOC(=O)[C@H](CC(C)C)NC(=O)CCC1CC(OC(=O)NCCc2ccc(F)cc2)CC2(CCCC(COC(=O)NCC3CCCCC3)O2)O1` (stereo partly drawn), the composite z-score in assay [1] is -0.0257 (inactive); with XIP peptide (Xip251-270), 0.437. For the same molecule, the z-score in assay [2] is -1.9; in assay [3], -7.04 (inactive).
Turning to `CO[C@H]1COC(=O)[C@@H](C)COC(=O)[C@H](C)NC(=O)CC=C[C@H]1C`, the results for the composite z-score (in assay [1]; with XIP peptide (Xip251-270)) were -0.166 (inactive) and 0.564, respectively. Besides, the figures for the z-score in assay [2] and in assay [3] were -0.455 and -0.236 (inactive), respectively.
Regarding `C=CC[C@@H]1C=C[C@H](ON=C(C)CCN2CCc3nc(-c4ccccc4)c(-c4ccccc4)cc3C2)[C@@H](CO)O1`, the composite z-score is 0.957 (inactive) in assay [1] and 0.58 in the assay with XIP peptide (Xip251-270). The z-score in assay [2] was -0.0674; in assay [3], -5.72 (inactive).
Consider `O=C1[C@H]2[C@H]3[C@H](O)[C@H](O)CC(=NOCc4ccccc4)[C@@H]3CC[C@H]2C(=O)N1C[C@@H]1CCCO1`, for which the composite z-score was -0.308 (inactive) in assay [1] and 0.625 in the assay on XIP peptide (Xip251-270). In addition, the z-score in assay [2] was -0.0671; in assay [3], -1.49 (inactive).
In the same order, the values of `CO[C@H](C1CCCCC1)[C@H](C)C=CCC(=O)OCCCc1ccccc1` are -0.74 (inactive), 0.628, -0.45 and 1.25 (inactive).
In the same order, the values of `CCCCC#C[C@@H]1C=C[C@H](Oc2cc(OC)c(OC)c(OC)c2)[C@@H](COC(=O)OCC)O1` are 0.392 (inactive), 0.355, 0.421 and -5.07 (inactive).
In the same order, the values of `COC(=O)[C@H]1[C@@H](O)[C@@]2(O)c3ccccc3O[C@@]2(c2ccccc2)[C@@H]1c1ccccc1` are -0.759 (inactive), -0.028, -1.87 and -1.51 (inactive).
As for `CCOC(=O)NN=C1C[C@@H](O)[C@@H](O)[C@@H]2[C@@H]3C(=O)N(c4cccc(Oc5ccccc5)c4)C(=O)[C@@H]3CC[C@H]12`, the composite z-score in assay [1] was 0.389 (inactive); in the assay on XIP peptide (Xip251-270) it was 0.0776. The z-score in assay [2] is 0.275; in assay [3], 1.22 (inactive).
With `Cc1cc2c(nc1C)CCCCN2CC(C)ON=C1[C@H]2CCn3c(=O)n(-c4ccccc4)c(=O)n3[C@H]2[C@H](O)[C@@H]2O[C@H]12` (stereo partly drawn), the composite z-score was -0.239 (inactive) in assay [1] and 0.7 in the assay with XIP peptide (Xip251-270). Further, the z-score in assay [2] is -1.94; in assay [3], -4.23 (inactive).
